Data reported in PubChem BioAssay AID1159580 (chemical genetic matrix, 2015).
In all, about 5,500 compounds went through this assay and about 2,000 (36%) were called active. Not shown: some 18% with an inconclusive outcome. Rule as the data show it: active = normalized growth mostly below about 0.91 (no sharp cut-off); inconclusive = no clear call, values can overlap the other calls; inactive = mostly above about 0.92. This is one part of the list.

Assay: chemical genetic growth profiling, strain panel (AID 1159580);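 also: tested at 20 µM; growth read once vehicle control cultures reached saturation at 30 °C; 1 = growth at the plate median or of vehicle wells; lower values mean less growth of the strain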
Conditions: S. cerevisiae deletion strains, growth OD

Measured: normalized growth

Cc1ncc(CSSCc2cnc(C)c(O)c2CO)c(CO)c1O
inactive: locus YHR030C, strain SLT2, active compounds read low 1.01 | locus YHR079C, strain IRE1, active compounds read low 1.01 | locus YJL095W, strain BCK1, active compounds read low 0.995 | locus YJR066W, strain TOR1, active compounds read low 0.945 | locus YLR113W, strain HOG1, active compounds read low 0.983 | locus YNL183C, strain NPR1, active compounds read low 0.948 | locus YOR231W, strain MKK1, active compounds read low 1.01 | locus YPL256C, strain CLN2, active compounds read low 1.01
